Compound activity (PubChem)
Hits are enriched below; roughly 9.5% of the tested compounds scored in any of these assays.
Tau fluor counter = counter-screen for tau fibril formation inhibitors; tau K18 P301L Alexa594 fluorescence, heparin fibrillization; Potency, µM (doses to about 57.7 µM), for inactives: at the highest dose activity change, negative = decrease; 280,000 tested, 0.93% active; AID 1463; further: nearly all actives have a fitted effect of over 55% in size
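Human K18 P301L tau (15 uM unlabeled plus 0.24 uM Alexa 594-labeled, final) in 100 mM sodium acetate pH 7 was mixed with compound and 20 uM heparin and incubated 6 hr at 37 C.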
NPSR antagonist = neuropeptide S receptor (human) antagonism, cAMP; Q6W5P4; Potency, µM (series often up to 38.3 µM), for the others: top-dose activity change, negative = inhibition, hits mostly inhibitors; 220,000 tested, 1% active; CHO-NPSR cells, cAMP TR-FRET, antagonist mode; further: nearly all actives have a fitted effect of over 50% in size
Tau FP inhib = inhibitors of human tau fibril formation | Potency, µM (highest dose often 57.7 µM), for inactives: at the highest dose activity, negative = inhibition, most hits filed as inhibitors | K18 P301L tau heparin fibrillization, Alexa594 FP, 6 h | 280,000 tested, 0.39% active | P10636; further: nearly all actives have a fitted effect of over 55% in size
Target sequence (P10636 561-689 P618L limits assumed): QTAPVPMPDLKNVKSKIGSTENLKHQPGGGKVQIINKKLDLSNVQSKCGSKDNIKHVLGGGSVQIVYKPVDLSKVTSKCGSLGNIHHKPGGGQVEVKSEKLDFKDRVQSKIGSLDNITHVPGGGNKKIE
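K18 P301L tau (15 uM unlabeled/0.24 uM Alexa 594-labeled, final) + compound + heparin 20 uM final; 100 mM NaOAc pH 7; 6 hr 37 C; ThT 30 uM final added, 1 hr RT; FP ex 555/em 632 nm.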
HPGD block = inhibitors of human 15-hydroxyprostaglandin dehydrogenase (HPGD); P15428; purified HPGD, NADH fluorescence kinetic, PGE2 substrate; Potency, µM, for the others: top-dose activity change, negative = inhibition, most hits filed as inhibitors; 150,000 tested, 4.3% active; active means well fitted inhibition curve with a large enough effect, not every such curve was filed as active; inconclusive means small, poorly fitted or top-dose-only effect, or another doubt; inactive means no such curve, though single readings can be large or run the other way
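20 nM HPGD preincubated 15 min at room temperature with compound in 50 mM Tris-HCl pH 8, 0.01% Tween 20. Started with 1 mM NAD+ and 30 uM prostaglandin E2; NADH fluorescence (360/450 nm) read 5 times over 30-s intervals, last minus first.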
ALDH1A1 block = blocks purified human ALDH1A1 activity | Purified ALDH1A1, NADH fluorescence, propionaldehyde substrate | Potency, µM (doses to about 75.3 µM), for inactives: at the top dose activity, negative = inhibition, most hits filed as inhibitors | 220,000 tested, 7.3% active | AID 1030; active means well fitted inhibition curve with a large enough effect, not every such curve was filed as active; inconclusive means small, poorly fitted or top-dose-only effect, or another doubt; inactive means no such curve, though single readings can be large or run the other way;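 further: plate controls were no enzyme wells and a reference inhibitor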
Target sequence (P00352 whole entry, looked up): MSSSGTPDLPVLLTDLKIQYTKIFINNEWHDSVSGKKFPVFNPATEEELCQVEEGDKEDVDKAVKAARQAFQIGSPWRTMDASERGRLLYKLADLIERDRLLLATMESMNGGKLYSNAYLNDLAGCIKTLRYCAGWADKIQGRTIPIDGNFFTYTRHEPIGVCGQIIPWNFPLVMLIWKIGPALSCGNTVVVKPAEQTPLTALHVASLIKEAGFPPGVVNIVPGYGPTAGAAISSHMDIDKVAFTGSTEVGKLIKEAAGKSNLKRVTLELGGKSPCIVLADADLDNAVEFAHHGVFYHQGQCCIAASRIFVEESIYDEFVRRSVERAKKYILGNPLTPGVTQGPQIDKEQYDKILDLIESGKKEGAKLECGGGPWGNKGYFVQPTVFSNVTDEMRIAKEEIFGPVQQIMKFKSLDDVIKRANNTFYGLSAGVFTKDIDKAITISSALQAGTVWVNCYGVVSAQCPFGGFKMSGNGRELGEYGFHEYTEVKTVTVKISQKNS
Tau ThT inhib = tau fibrillization inhibition (ThT binding); recombinant tau K18 P301L, heparin-induced fibrillization, ThT fluorescence; Potency, µM (series often up to 57.4 µM), for the others: top-dose activity, negative = inhibition, most hits filed as inhibitors; P10636; 270,000 tested, 2.1% active; AID 1460; further: nearly all actives have a fitted effect of over 55% in size
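Fibril formation assay: tau K18 P301L at 15 uM with trace Alexa 594 label, heparin inducer 20 uM, pH 7 sodium acetate buffer, 37 C for 6 hr; endpoint ThT signal.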
* hit, by the source's call; ? = inconclusive; nt = not tested or not shown; [ ] = remark or other dose. Unless noted, the call rests on the fitted dose curve; in most records, active means well fitted curve in the direction sought with a large enough effect; inconclusive means small, poorly fitted or top-dose-only effect, or another doubt; inactive means no such curve, though single readings can be large; an effect the other way counts as inactive or inconclusive. Unless noted, on the % scale 0 is the no-effect control and ±100 the full control effect; potency means the concentration at half of the fitted maximal effect.

SMILES	Tau fluor counter	NPSR antagonist	Tau FP inhib	HPGD block	ALDH1A1 block	Tau ThT inhib
Cc1[nH][nH]c(=O)c1C(c1c(C)[nH][nH]c1=O)c1cn(Cc2ccccc2Cl)c2ccccc12	-18.5%	11.6%	?	-9.5%	0.447µM*	11.2µM*
CN=c1scc(C)n1/N=C/c1cc(Br)c(O)c(OC)c1	?	-4.6%	5.9%	nt	?	12.6µM*
COC(=O)C/C=C/[C@@H](C)[C@H](O)c1ccccc1Br	1.3%	nt	9.4%	2.0%	12.2%	-5.3%
O=C(NCc1cccs1)Nc1cccs1	?	8.2%[46.1 µM]	?	?	17.8µM*	?
CC(=O)Nc1cccc(C(=O)OCc2ccc(C(=O)Oc3ccc(Cl)cc3)cc2)c1	-28.2%	-10.8%[46.1 µM]	?	-8.7%	16.3%	-5.9%
CC(=O)c1ccc2c(c1)N(C)c1ccccc1S2	?	-7.3%[46.1 µM]	12.9%	-24.2%	3.6%	10µM*
Cc1ccc(C2CC(C(F)(F)F)n3ncc(C(=O)NCc4ccco4)c3N2)cc1 (stereo unspecified)	-10.7%	?	0.1%	-25.2%	-4.7%	-9.1%
Cn1c(SCc2cnc(-c3ccccc3)s2)nnc1C1COc2ccccc2O1 (stereo unspecified)	-17.2%	4.2%[46.1 µM]	1.7%	25.1µM*	12.6µM*	?
Cc1cccc(C(=O)Nc2ccc3nc(SCC(=O)N4CCCC4)sc3c2)c1	?	nt	-9.4%	nt	nt	-14.0%
CNc1ccccc1C(C)(C)c1cc(-c2ccco2)n[nH]1	?	-9.7%[46.1 µM]	?	-4.1%	7.94µM*	?
Cn1cc([N+](=O)[O-])c(C(=O)Nc2ccc(-c3nc4ccccc4o3)cc2)n1	-27.5%	3.3%	0.3%	nt	nt	?
Cc1ccc2[nH]c(=O)c(CN(Cc3cccs3)Cc3nnnn3Cc3ccccc3)cc2c1	-12.8%	?	3.8%	?	14.1µM*	-0.6%
O=C(/C=C/c1cccc(OCc2ccccc2)c1)c1cccnc1	6.8%	-13.1%[46.1 µM]	1.9%	-27.6%	?	-17.5%
O=C(Oc1ccc(C(=S)N2CCCCC2)cc1)c1ccccc1	-23.3%	-28.1%	3.3%	nt	11.2µM*	-16.7%
O=C(COC(=O)C1(c2cccc(F)c2)CCCC1)NCc1ccc2c(c1)OCO2	-14.6%	-20.6%	7.2%	-5.5%	0.6%	-11.8%
CN=c1scc(-c2cccs2)n1/N=C/c1ccc(O)c(O)c1O	20µM*[quencher]	-50.8%	?	5.01µM*	6.31µM*	12.6µM*
COC(=O)/C(=C\C(=O)c1ccc([N+](=O)[O-])cc1)Nc1ccc(OC)cc1	?	-5.3%	?	nt	-6.5%	3.16µM*
Cc1ccc(Nc2nnc(SCC(=O)Nc3ccccc3[N+](=O)[O-])s2)cc1	-4.4%	-5.7%	2.3%	-11.9%	0.2%	5.1%
CN(CCc1cnn(C)c1)Cc1nc(CC2CC2)no1	-9.4%	21.9%	-8.1%	nt	?	-5.4%
Cn1ccnc1SCC(=O)c1ccc(Br)cc1	-8.0%	-26.3%[46.1 µM]	-5.4%	?	3.55µM*	?
O=C(NCc1ccco1)C1(S(=O)(=O)c2ccc(Cl)cc2)CC1	5.7%	17.2%[46.1 µM]	2.2%	-13.5%	17.8µM*	-2.2%
O=C(CSc1ccc(-c2ccco2)nn1)NCc1ccc(F)cc1	-1.5%	3.5%	-6.4%	-14.2%	?	-8.7%
O=C(Oc1cccc(C(=S)N2CCCCC2)c1)c1ccccc1	-22.4%	-3.2%	-3.5%	nt	2.51µM*	-13.8%
Cc1nn(-c2ccccc2)c2c1C(c1ccc([N+](=O)[O-])cc1)C(C#N)=C(N)O2 (stereo unspecified)	?	15.1%	-12.5%	nt	14.1µM*	?
O=C(N/N=C/c1c[nH]c2ccccc12)c1cc(-c2cccc3ccccc23)n[nH]1	10µM*[quencher]	-44.3%	3.5%	-24.3%	15.9%	?
SMILES	Tau fluor counter	NPSR antagonist	Tau FP inhib	HPGD block	ALDH1A1 block	Tau ThT inhib
COc1ccc(OCCn2nnc3sc4c(c3c2=O)CCC(C(C)(C)C)C4)cc1 (stereo unspecified)	-15.7%	nt	0.4%	nt	nt	-17.6%
CCOc1ccc(CCNC(=O)Cn2ncc3c([nH]c4ccccc43)c2=O)cc1OCC	-1.3%	nt	-7.6%	nt	nt	4.8%
CCN(CC)S(=O)(=O)c1cccc(NC(=O)c2cc(-c3cccs3)nn2-c2ccccc2)c1	-16.8%	-9.6%	-8.7%	-19.5%	-7.5%	-5.1%
CC1(C)CCC(=O)N[C@H]1CC(=O)C[C@H]1NC(=O)CCC1(C)C	nt	nt	nt	1.7%	4.0%[13.5 µM]	nt
O=C(O)c1ccccc1CSC1=NCCS1	-4.7%	11.6%	-13.4%	nt	20µM*	?
CCOC(=O)N1CCC(NC(=O)c2ccc3c(c2)N(Cc2ccc(Cl)cc2)C(=O)c2ccccc2S3=O)CC1 (stereo unspecified)	-9.8%	nt	0.3%	nt	nt	-2.0%
Cc1ccc2[nH]c3c(c2c1)CN(C(=O)CN1CCN(C(=O)c2ccco2)CC1)CC3	-6.2%	2.9%[7.67 µM]	4.9%	nt	nt	-10.1%
COc1ccc(C(=O)/C=C/c2ccc(F)cc2)c(OC(=O)c2ccc([N+](=O)[O-])cc2)c1	12.6µM*[quencher]	-20.8%[46.1 µM]	0.3%	-13.3%	?	10µM*
O=c1c2c3c(sc2nc2n1CCCCC2)CCCC3	-6.2%	-9.6%[46.1 µM]	-2.3%	?	35.5µM*	?
Cc1ccc(OCc2ccc(C(=O)NCc3cccnc3)cc2)cc1C	-14.3%	6.0%	6.0%	nt	3.2%	-3.8%
Cc1cc(C)c(C#N)c(OCC(=O)c2ccccc2)n1	-7.3%	-12.9%[46.1 µM]	0.3%	22.4µM*	6.31µM*	-8.0%
COc1ccc(S(=O)(=O)N2CCOCC2)cc1NC(=O)c1ccccc1-c1ccc(C(F)(F)F)cc1	0.9%	-8.6%	3.6%	?	16.9%	10.5%
Cc1ccc(C2NC(=O)NC3=C2CCc2ccccc23)cc1 (stereo unspecified)	-3.9%	-27.0%[46.1 µM]	-1.0%	?	?	?
COc1ccc(NC(=O)C2CC(=O)n3cnnc3S2)cc1 (stereo unspecified)	-3.6%	-3.6%[46.1 µM]	9.2%	17.8µM*	0.708µM*	-11.8%
Cc1c(C(=O)N2CCC(C)CC2)sc2ncnc(N(C)c3ccccc3)c12	-8.2%	-8.7%[46.1 µM]	-1.1%	8.91µM*	?	?
CC#CCN1c2ccccc2[C@]23C[C@@H](C(=O)OC)N(S(=O)(=O)c4ccc(C#N)cc4)C2=NC(C(=O)OC)=C(C(=O)OC)[C@H]13	-3.7%[11.6 µM]	nt	-0.2%[11.6 µM]	-8.3%	6.0%[13.5 µM]	1.9%[11.5 µM]
Cc1cc2ccccc2c(=O)n1CC(=O)N1CCN(c2cccc(Cl)c2)CC1	-10.2%	-6.4%[46.1 µM]	-2.3%	-15.8%	-0.9%	-7.8%
CCOc1cc(C(=O)OCc2cc(=O)n3nc(CC)sc3n2)cc(OCC)c1OCC	-10.5%	nt	4.7%	nt	nt	?
COc1cc(NC(=O)CN(C)Cc2ccc(OC(F)F)cc2)c(C)cc1[N+](=O)[O-]	-18.6%	-14.5%[46.1 µM]	11.3%	nt	-5.0%	-4.2%
